DT40 TDP1 CPT: growth inhibition of DT40 Tdp1-/-;hTDP1 cells with camptothecin (screen for TDP1 inhibitors); chicken DT40 Tdp1-/-;hTDP1 cells + 20 nM CPT, ATP luminescence, 48 h; Potency, µM (top dose mostly 46.2 µM), actives largely listed as inhibitors; 420,000 tested, 12% active; further: nearly all actives have a fitted effect of over 55% in size
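Cell growth measured by CellTiter-Glo luminescence after a minimum 48 h, 37 C compound exposure with 20 nM CPT in Tdp1-knockout DT40 cells stably expressing hTDP1, seeded 400/well; qHTS titration format.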
TDP1 block: blocks human tyrosyl-DNA phosphodiesterase 1. recombinant TDP1, AlphaScreen DNA substrate cleavage. Potency, µM (series often up to 130 µM), hits mostly inhibitors. 350,000 tested, 0.28% active. AID 485290; further: nearly all actives have a fitted effect of over 40% in size
Target sequence (Q9NUW8 whole entry, looked up): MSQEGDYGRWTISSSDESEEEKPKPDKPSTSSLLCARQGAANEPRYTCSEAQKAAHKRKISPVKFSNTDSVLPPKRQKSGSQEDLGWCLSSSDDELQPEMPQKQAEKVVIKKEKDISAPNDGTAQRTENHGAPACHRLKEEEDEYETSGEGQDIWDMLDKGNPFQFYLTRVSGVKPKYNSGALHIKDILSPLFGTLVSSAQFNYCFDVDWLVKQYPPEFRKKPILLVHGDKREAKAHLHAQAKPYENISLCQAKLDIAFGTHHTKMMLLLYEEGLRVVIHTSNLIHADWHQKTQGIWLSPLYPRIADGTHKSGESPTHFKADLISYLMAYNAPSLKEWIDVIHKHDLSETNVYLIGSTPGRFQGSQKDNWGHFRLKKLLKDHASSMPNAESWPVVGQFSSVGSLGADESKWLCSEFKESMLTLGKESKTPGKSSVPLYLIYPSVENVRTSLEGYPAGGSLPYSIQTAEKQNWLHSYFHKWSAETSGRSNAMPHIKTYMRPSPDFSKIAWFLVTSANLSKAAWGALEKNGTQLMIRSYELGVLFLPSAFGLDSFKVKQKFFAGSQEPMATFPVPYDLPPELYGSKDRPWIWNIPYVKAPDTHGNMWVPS
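Recombinant E. coli-expressed Tdp1 (1 nM) preincubated with compound 15 min at RT, then 5'-biotin/3'-phosphotyrosine-FITC DNA substrate (15 nM) added for 5 min. AlphaScreen beads (10 ug/ml) added, 10 min RT; tyrosine-FITC cleavage read as signal loss.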
TGFb inhibitor: TGF-b pathway inhibition. HepG2 CAGA-GFP TGF-b/SMAD3 reporter, GFP fluorescence, 18 h; TGF-beta stimulated, 500 pg/mL final. Potency, µM (highest dose often 46.1 µM), hits mostly inhibitors. 410,000 tested, 1.2% active; further: nearly all actives have a fitted effect of over 65% in size
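Inhibition was scored as loss of TGF-beta-induced (500 pg/mL final, 18 hours, 37 degrees C) GFP in HEPG2 cells carrying a CAGA-GFP reporter, in DMEM with 1% FBS. Well GFP was summed per cell; Activity was normalised to unstimulated and stimulated DMSO wells, then concentration-response fitting.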
IL1B secr inh: blocks inflammasome-driven IL-1 beta release; THP-1 LPS/ATP IL-1B secretion, AlphaLISA, 16 h; hits give low values; activity change, % at 57.5 µM; 360,000 tested, 4.7% active; in the data active means activity change below about -50%; inconclusive means mostly about -30% to -49%
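THP-1 cells pretreated 1 hr with compounds (up to 57.5 uM final), then stimulated with LPS (250 ng/mL final) plus ATP (1.25 mM final); secreted IL-1B measured by AlphaLISA after 16 hr, decreased signal indicating inhibition.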
HepG2 tox: HepG2 cytotoxicity, counter-screen for TGF-b inhibitors; HepG2 CAGA-GFP viability, ATP luminescence, 18 h; Potency, µM (titrated, usually from 46.1 µM), usual class: cytotoxic; 410,000 tested, 0.76% active
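CellTiter-Glo luminescence gave cytotoxicity after 18 hours at 37 degrees C. The cells were HepG2 CAGA-GFP in 1% FBS DMEM, stimulated with 500 pg/mL TGF-beta after compound addition. %Activity was normalised to no-cell wells (complete cell-killing) and DMSO (no toxicity), and curves were fitted and classified.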
DT40 TDP1 no CPT: qHTS for Inhibitors of human tyrosyl-DNA phosphodiesterase 1 (TDP1): qHTS in cells in absence of CPT; Potency, µM (titrated, usually from 46.2 µM), actives largely listed as inhibitors; 420,000 tested, 15% active; DT40 Tdp1-/- hTDP1 cells, no CPT, ATP luminescence, 48 h; further: nearly all actives have a fitted effect of over 55% in size
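Luminescent ATP content (CellTiter-Glo) served as the growth readout. Knockout chicken DT40 cells expressing human TDP1 were exposed to compounds without camptothecin for a minimum 48 hr at 37 °C.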
Hits are given with their value; . = inactive; ? = inconclusive; / = no result shown; [ ] = remark or other dose. A selection: hits, their analogues and other compounds. The true share with any hit is near 19%. Unless noted, the call rests on the fitted dose curve; in most records, active means well fitted curve in the direction sought with a large enough effect; inconclusive means small, poorly fitted or top-dose-only effect, or another doubt; inactive means no such curve, though single readings can be large; an effect the other way counts as inactive or inconclusive.

SMILES	DT40 TDP1 CPT	TDP1 block	TGFb inhibitor	IL1B secr inh	HepG2 tox	DT40 TDP1 no CPT
COC(=O)C1=C(C)N(Cc2ccccc2)C(=NCc2cc(OC)c(OC)c(OC)c2)N[C@H]1c1ccccc1	20.6µM	/	.	?	.	14.6µM
CN1C[C@@H]2C(c3ccc(Cl)nc3)C3(c4ccccc4)CC2(C3)[C@H]1c1ccccc1 (some centres undefined)	21µM	.	.	.	.	16µM
Cc1cccc(NC(=O)c2cccc(NC(=O)c3ccccc3)c2)n1	4.1µM	/	.	.	.	?
CC(C)Cn1c(O)c(/C=C2\C=NN=C2c2ccccc2)sc1=S	?	.	?	-89	.	?
CCOC(=O)c1c(C)[nH]c(C)c1S(=O)(=O)N1CCCC(C(=O)NCc2ccc(Cl)cc2)C1 (centres undefined)	.	.	?	/	.	.
O=C(Nc1ccc(OC(F)(F)F)cc1)N1CCc2nc(NCc3cccc(Oc4ccccc4)c3)ncc2C1	18µM	/	?	.	.	21µM
Cc1cc(C)c(S(=O)(=O)NCCc2sc3nc(-c4ccc(F)cc4)nn3c2C)c(C)c1	?	.	11µM	/	.	21µM
Cc1ccc(C(=O)CSc2nnc(-c3ccc4[nH]c(C)c(C)c4c3)o2)cc1C	?	.	.	.	.	26µM
C/C(=N\OC(=O)c1c(-c2ccccc2Cl)noc1C)c1ccncc1	.	/	.	-145	.	.
C[C@@H]1COC(=O)[C@@H](CC(=O)OC(C)(C)C)C/C=C\C[C@H](CC(=O)NCCO)C(=O)N1	.	.	.	.	.	.
CCN(c1ccccc1)S(=O)(=O)c1ccc(Cl)c(C(=O)Nc2ccncc2)c1	?	/	.	.	.	12µM
C=C(C)Cn1c(SCC(=O)c2ccccc2)nc2sc3c(c2c1=O)CCCC3	.	.[12.3 µM]	.	/	.	?
CCn1c(=O)c2c(cnn2C)c2ccccc21	7.3µM	.	.	.	.	?
NC(=O)N1CCN(CCCN2c3ccccc3Sc3cc(Cl)ccc32)CC1	?	/	.	.	.	?
Cc1ccccc1NC(=O)CSc1nc2ccc(NC(=O)CCc3ccccc3)cc2s1	?	.	.	/	.	9.2µM
COc1ccccc1-c1noc(-c2ccc(NCc3cccnc3)c([N+](=O)[O-])c2)n1	?	.	.	/	.	?
Cc1ccc(S(=O)(=O)N2C[C@@H]3[C@H]4CC[C@H](C4)[C@@H]3[C@@H](C)[C@@H]2c2cn(Cc3ccccc3)c3ccc(F)cc23)cc1	21µM	.	.	.	.	21µM
Cc1ccc(Cn2c(=O)n(CCc3ccccc3)c(=O)c3c(C)c(C)sc32)cc1	.	.	.	/	.	?
Cc1cccc(-n2cc(-c3ccccc3)c3c(N4CCOCC4)ncnc32)c1	?	.	?	-66.9	.	?
CCN(CC)CC(=O)N1CCCC(C(=O)c2ccccc2OC)C1 (centres undefined)	.	.	.	.	.	.
CN(C)c1ccc(/C=C2\C=Cc3ccccc32)c(F)c1	?	/	.	/	.	?
Cc1ccc(Nc2c(-c3ccccc3O)nc3cnccn23)cc1	?	.	.	?	.	?
COc1ccc(OCC(=O)NC2CC(=O)N(c3ccc4c(c3)OCCO4)C2)cc1 (centres undefined)	.	.	.	/	.	.
O=C(COc1ccc(Cl)c(Cl)c1)NN1C(=O)C2C(C1=O)C1C=CC2C12CC2 (centres undefined)	.	.	.	.	.	18µM
CCOc1ccccc1NC(=O)Cn1c(=O)n(Cc2ccco2)c(=O)c2ccc(C(=O)NC3CCCC3)cc21	?	.	.	/	.	23.1µM
SMILES	DT40 TDP1 CPT	TDP1 block	TGFb inhibitor	IL1B secr inh	HepG2 tox	DT40 TDP1 no CPT
CN(C)CC/C=C1/c2cc(F)ccc2Sc2ccc(Cl)cc21	?	/	?	-51	.	18µM
Cc1ccc(S(=O)(=O)N2CCC(C(=O)Nc3ccncc3)CC2)cc1	?	.	.	.	.	?
CC(=O)c1cc(-c2ccc(F)cc2)n(CCC(=O)NC2CCCCC2)c1C	?	.	?	/	.	?
CCCCc1ccc(-c2csc(/C(C#N)=C/c3ccco3)n2)cc1	.	.	.	.	.	.
COc1ccc(C2C(C(=O)c3ccccc3)=C(C)Nc3nc4ccccc4n32)cc1OC (centres undefined)	?	.	.	.	.	15µM
COc1cccc(/C=N/NC(=O)c2[nH]c(C)c(C(=O)N/N=C/c3cccc(OC)c3O)c2C)c1O	5.17µM	.	?	.	.	3.26µM
Cc1ccnc2nc(C(=O)OCC(=O)Nc3ccccc3C(C)(C)C)nn12	.	.	.	.	.	.
Cc1ccc2nc(-c3ccc(O)c(O)c3)cn2c1	?	/	.	.	.	20.6µM
CCN1C(=O)[C@H]2[C@H]3[C@H](O)[C@H](O)C/C(=N/NC(=O)OCc4ccccc4)[C@H]3CC[C@@H]2C1=O	/	.[21 µM]	/	/	/	/

Assay outcomes: PubChem, National Center for Advancing Translational Sciences (NCATS)
